Measurements as given in PubChem BioAssay AID1159580 (chemical genetic matrix, 2015).
In all, about 5,500 compounds went through this assay and about 2,000 (36%) were called active. Not shown: some 18% with an inconclusive outcome. No stated cut-off is given here; in the data, active means normalized growth mostly below about 0.91 (no sharp cut-off); inconclusive means no clear call, values can overlap the other calls; inactive means mostly above about 0.92. Some of the results follow.

Test: chemical genetic growth profiling, strain panel (AID 1159580);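 further: tested at 20 µM; growth read once vehicle control cultures reached saturation at 30 °C; 1 = growth at the plate median or of vehicle wells; lower values mean less growth of the strain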
Conditions: growth OD
[1] = S. cerevisiae deletion strains, locus YAL013W, strain DEP1, hits give low values
[2] = S. cerevisiae deletion strains, locus YBR229C, strain ROT2, hits give low values
[3] = S. cerevisiae deletion strains, locus YDL101C, strain DUN1, hits give low values
[4] = S. cerevisiae deletion strains, locus YDR150W, strain NUM1, hits give low values
[5] = S. cerevisiae deletion strains, locus YEL061C, strain CIN8, hits give low values
[6] = S. cerevisiae deletion strains, locus YGR078C, strain PAC10, hits give low values
[7] = S. cerevisiae deletion strains, locus YHR030C, strain SLT2, hits give low values
[8] = S. cerevisiae deletion strains, locus YHR087W, strain rtc3, hits give low values
[9] = S. cerevisiae deletion strains, locus YJL187C, strain SWE1, hits give low values
[10] = S. cerevisiae deletion strains, locus YJR043C, strain POL32, hits give low values
[11] = S. cerevisiae deletion strains, locus YJR075W, strain HOC1, hits give low values
[12] = S. cerevisiae deletion strains, locus YKL190W, strain CNB1, hits give low values
[13] = S. cerevisiae deletion strains, locus YLR039C, strain RIC1, hits give low values
[14] = S. cerevisiae deletion strains, locus YLR058C, strain SHM2 (second series), hits give low values
[15] = S. cerevisiae deletion strains, locus YLR085C, strain ARP6, hits give low values
[16] = S. cerevisiae deletion strains, locus YLR262C, strain YPT6, hits give low values
[17] = S. cerevisiae deletion strains, locus YML094W, strain GIM5, hits give low values
[18] = S. cerevisiae deletion strains, locus YMR219W, strain ESC1, hits give low values
[19] = S. cerevisiae deletion strains, locus YMR263W, strain SAP30, hits give low values
[20] = S. cerevisiae deletion strains, locus YMR307W, strain GAS1, hits give low values
[21] = S. cerevisiae deletion strains, locus YNL128W, strain TEP1, hits give low values
[22] = S. cerevisiae deletion strains, locus YNL153C, strain GIM3, hits give low values
[23] = S. cerevisiae deletion strains, locus YNL298W, strain CLA4 (second series), hits give low values
[24] = S. cerevisiae deletion strains, locus YNL322C, strain KRE1, hits give low values
[25] = S. cerevisiae deletion strains, locus YNR030W, strain Alg12, hits give low values
[26] = S. cerevisiae deletion strains, locus YPL055C, strain LGE1, hits give low values
[27] = S. cerevisiae deletion strains, locus YPL241C, strain CIN2, hits give low values
[28] = S. cerevisiae deletion strains, locus YPR135W, strain CTF4, hits give low values
[29] = S. cerevisiae strains, strain wild type, hits give low values

Measured: normalized growth

O=C1c2cccc3c([N+](=O)[O-])ccc(c23)C(=O)N1Cc1ccco1
active: [1] 0.81 | S. cerevisiae deletion strains, locus YCL061C, strain MRC1, hits give low values 0.896 | [3] 0.873 | [4] 0.763 | [5] 0.909 | [6] 0.879 | [7] 0.321 | [10] 0.791 | [15] 0.341 | [17] 0.797 | [19] 0.796 | [22] 0.899 | [23] 0.753 | [25] 0.559 | [26] 0.628 | [27] 0.634 | [28] 0.382
inactive: [2] 0.94 | [8] 0.974 | [9] 0.995 | [11] 0.97 | [12] 0.934 | [13] 0.852 | [14] 0.972 | [16] 0.815 | [18] 0.98 | [20] 0.739 | [21] 0.958 | [24] 0.997 | [29] 0.935

O=C1c2cccc3cc([N+](=O)[O-])cc(c23)C(=O)N1CCO
inactive: [1] 0.992 | [2] 1.02 | [3] 0.974 | [4] 0.995 | [5] 1.01 | [6] 0.988 | [7] 1.04 | [8] 1.02 | [9] 0.984 | [10] 0.995 | [11] 1.02 | [12] 1.02 | [13] 1.03 | [14] 1.01 | [15] 0.908 | [16] 1.05 | [17] 0.976 | [18] 1.01 | [19] 0.984 | [21] 1 | [22] 1.02 | [23] 0.975 | [24] 1.01 | [25] 0.985 | [26] 0.991 | [27] 1.01 | [28] 0.89 | [29] 1.01

Cc1nc2c([nH]1)c(=O)n(C)c(=O)n2Cc1ccco1
inactive: [1] 1.04 | S. cerevisiae deletion strains, locus YAL040C, strain CLN3, hits give low values 1 | S. cerevisiae deletion strains, locus YCL061C, strain MRC1 (second series), hits give low values 1.01 | [4] 1 | S. cerevisiae deletion strains, locus YDR363W, strain ESC2, hits give low values 1.03 | S. cerevisiae deletion strains, locus YER002W, strain NOP16, hits give low values 0.998 | [20] 1.02 | S. cerevisiae deletion strains, locus YNL175C, strain NOP13, hits give low values 1.01 | S. cerevisiae deletion strains, locus YNL197C, strain WHI3, hits give low values 1.01 | S. cerevisiae deletion strains, locus YNL224C, strain SQS1, hits give low values 0.995 | [24] 1.02 | S. cerevisiae deletion strains, locus YOR083W, strain WHI5 (second series), hits give low values 1.05 | [26] 1.01

CC1/C(=N\O)C[C@@H]2C[C@H]1C2(C)C (stereo not given in full)
inactive: [1] 1.01 | S. cerevisiae deletion strains, locus YBR021W, strain FUR4, hits give low values 1.01 | [2] 1.01 | S. cerevisiae deletion strains, locus YCL029C, strain bik1, hits give low values 0.994 | S. cerevisiae deletion strains, locus YDL035C, strain GPR1, hits give low values 0.993 | S. cerevisiae deletion strains, locus YDL074C, strain BRE1, hits give low values 1.04 | [3] 1.02 | S. cerevisiae deletion strains, locus YDL134C, strain PPH21, hits give low values 1.01 | S. cerevisiae deletion strains, locus YDL185W, strain tfp1, hits give low values 1.02 | S. cerevisiae deletion strains, locus YDL192W, strain arf1, hits give low values 1.03 | S. cerevisiae deletion strains, locus YDR101C, strain arx1, hits give low values 0.981 | S. cerevisiae deletion strains, locus YDR162C, strain NBP2, hits give low values 1.02 | S. cerevisiae deletion strains, locus YDR318W, strain mcm21, hits give low values 1.04 | S. cerevisiae deletion strains, locus YDR388W, hits give low values 1.02 | S. cerevisiae deletion strains, locus YDR502C, strain sam2, hits give low values 1.02 | S. cerevisiae deletion strains, locus YER110C, hits give low values 1.01 | S. cerevisiae deletion strains, locus YER155C, strain BEM2, hits give low values 1.01 | S. cerevisiae deletion strains, locus YER167W, strain BCK2, hits give low values 1.01 | S. cerevisiae deletion strains, locus YGL078C, strain dbp3, hits give low values 1.02 | S. cerevisiae deletion strains, locus YGL086W, strain mad1, hits give low values 0.999 | S. cerevisiae deletion strains, locus YGL248W, strain PDE1, hits give low values 1.03 | [6] 1.03 | S. cerevisiae deletion strains, locus YGR135W, strain pre9, hits give low values 1.04 | S. cerevisiae deletion strains, locus YGR252W, strain gcn5, hits give low values 1.01 | [7] 1.03 | S. cerevisiae deletion strains, locus YHR079C, strain IRE1 (second series), hits give low values 1.03 | S. cerevisiae deletion strains, locus YHR079C, strain IRE1, hits give low values 1.04 | S. cerevisiae deletion strains, locus YHR094C, strain hxt1, hits give low values 1.01 | S. cerevisiae deletion strains, locus YHR129C, strain ARP1, hits give low values 1.01 | S. cerevisiae deletion strains, locus YHR200W, strain rpn10, hits give low values 1.03 | S. cerevisiae deletion strains, locus YIL066C, strain RNR3, hits give low values 1.01 | S. cerevisiae deletion strains, locus YIL073C, strain SPO22, hits give low values 1.05 | S. cerevisiae deletion strains, locus YIL125W, strain kgd1, hits give low values 1.02 | S. cerevisiae deletion strains, locus YIR030C, strain dcg1, hits give low values 1.02 | S. cerevisiae deletion strains, locus YJL095W, strain BCK1, hits give low values 1.04 | S. cerevisiae deletion strains, locus YJL134W, strain LCB3, hits give low values 1.02 | S. cerevisiae deletion strains, locus YJL168C, strain set2, hits give low values 1.01 | S. cerevisiae deletion strains, locus YJL187C, strain SWE1 (second series), hits give low values 1.03 | [10] 0.994 | S. cerevisiae deletion strains, locus YJR066W, strain TOR1, hits give low values 0.95 | [11] 1.03 | S. cerevisiae deletion strains, locus YKL009W, strain mrt4, hits give low values 0.995 | S. cerevisiae deletion strains, locus YKL068W, hits give low values 1.02 | S. cerevisiae deletion strains, locus YKL085W, strain MDH1 (second series), hits give low values 1.02 | S. cerevisiae deletion strains, locus YKL085W, strain MDH1, hits give low values 1.02 | [12] 1.01 | S. cerevisiae deletion strains, locus YKR001C, strain vps1, hits give low values 1.05 | [13] 1.09 | S. cerevisiae deletion strains, locus YLR058C, strain SHM2, hits give low values 1.02 | S. cerevisiae deletion strains, locus YLR102C, strain apc9, hits give low values 1.05 | S. cerevisiae deletion strains, locus YLR113W, strain HOG1, hits give low values 1.05 | [16] 1.1 | S. cerevisiae deletion strains, locus YLR268W, strain sec22, hits give low values 1.02 | S. cerevisiae deletion strains, locus YLR371W, strain rom2, hits give low values 1.04 | S. cerevisiae deletion strains, locus YLR418C, strain cdc73, hits give low values 1.06 | S. cerevisiae deletion strains, locus YML016C, strain PPZ1, hits give low values 1.02 | S. cerevisiae deletion strains, locus YML032C, strain rad52, hits give low values 1.02 | S. cerevisiae deletion strains, locus YML124C, strain tub3, hits give low values 1.01 | S. cerevisiae deletion strains, locus YMR078C, strain ctf18, hits give low values 1.03 | S. cerevisiae deletion strains, locus YMR223W, strain ubp8, hits give low values 1.02 | [20] 1.06 | S. cerevisiae deletion strains, locus YNL067W, strain RPL9B, hits give low values 1.02 | S. cerevisiae deletion strains, locus YNL183C, strain NPR1, hits give low values 0.951 | S. cerevisiae deletion strains, locus YNL233W, strain BNI4, hits give low values 1.03 | S. cerevisiae deletion strains, locus YNL250W, strain rad50, hits give low values 1.05 | S. cerevisiae deletion strains, locus YNL271C, strain bni1, hits give low values 1.02 | S. cerevisiae deletion strains, locus YNL298W, strain CLA4, hits give low values 1.02 | S. cerevisiae deletion strains, locus YNL307C, strain MCK1, hits give low values 1.01 | S. cerevisiae deletion strains, locus YNR052C, strain pop2, hits give low values 1.03 | S. cerevisiae deletion strains, locus YOL012C, strain htz1 1.25 | S. cerevisiae deletion strains, locus YOL147C, strain pex11, hits give low values 1.01 | S. cerevisiae deletion strains, locus YOR061W, strain CKA2, hits give low values 1.02 | S. cerevisiae deletion strains, locus YOR069W, strain VPS5, hits give low values 1.01 | S. cerevisiae deletion strains, locus YOR136W, strain idh2, hits give low values 1 | S. cerevisiae deletion strains, locus YOR144C, strain elg1, hits give low values 1.01 | S. cerevisiae deletion strains, locus YOR184W, strain ser1, hits give low values 0.926 | S. cerevisiae deletion strains, locus YOR231W, strain MKK1, hits give low values 1.02 | S. cerevisiae deletion strains, locus YOR316C, strain cot1, hits give low values 1.03 | S. cerevisiae deletion strains, locus YPL256C, strain CLN2, hits give low values 1.05 | S. cerevisiae deletion strains, locus YPR119W, strain clb2, hits give low values 1.03 | S. cerevisiae deletion strains, locus YPR141C, strain kar3, hits give low values 1.02 | S. cerevisiae deletion strains, locus YPR163C, strain tif3, hits give low values 1.03 | S. cerevisiae deletion strains, locus YPR167C, strain met16, hits give low values 1.03 | S. cerevisiae deletion strains, strain wtn01, hits give low values 0.995
